# Screening results (PubChem)
# CHX counter – counter-screen hit for Shiga toxin inhibitors, cycloheximide; cell reporter, cycloheximide protein synthesis inhibition counterscreen; max response, %; actives 12% (n = 300,000); in the data active = max response mostly above about 13%, no sharp cut-off; inactive = mostly below about 14%; note: read at 38.3 µM for the half of the compounds with a filed dose; 0% is about no effect
# AmpC inh detg – inhibitors of E. coli AmpC beta-lactamase with detergent | P00811 | AmpC hydrolysis of nitrocefin, absorbance 480 nm, 0.01% Triton | Potency, µM (titrated, usually from 114 µM), inactives show top-dose activity change, negative = inhibition, usual class: inhibitors | actives 0.041% (n = 370,000) | AID 485294;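 note: potency is the fitted concentration of half-maximal effect; 0% = no-compound wells and -100% = no-enzyme wells; nearly all actives have a fitted effect of over 25% in size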
# Target sequence (P00811 whole entry, looked up): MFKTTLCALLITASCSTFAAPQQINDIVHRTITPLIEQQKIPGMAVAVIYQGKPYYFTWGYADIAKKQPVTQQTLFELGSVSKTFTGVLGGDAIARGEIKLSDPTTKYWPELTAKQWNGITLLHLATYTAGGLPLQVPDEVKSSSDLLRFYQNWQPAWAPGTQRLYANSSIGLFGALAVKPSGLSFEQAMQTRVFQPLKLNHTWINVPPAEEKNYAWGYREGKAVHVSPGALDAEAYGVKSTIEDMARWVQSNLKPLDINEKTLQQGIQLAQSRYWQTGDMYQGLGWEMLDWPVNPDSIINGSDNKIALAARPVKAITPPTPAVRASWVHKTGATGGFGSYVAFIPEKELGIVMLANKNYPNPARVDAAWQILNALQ
#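 AmpC (5.3 nM in the dispensed reagent) in 20 mM phosphate pH 7.0 with 0.01% (detergent screen) or 0.0001% Triton X-100 was preincubated with compounds for 15 min at room temperature. Nitrocefin was then added from an 800 uM solution, and hydrolysis was followed at 480 nm.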
# AmpC no deterg – AmpC beta-lactamase inhibition without detergent | AmpC nitrocefin hydrolysis, absorbance 480 nm, 0.0001% Triton | Potency, µM (series often up to 57.1 µM), inactives show at the top dose activity change, negative = inhibition, usual class: inhibitors | actives 0.52% (n = 330,000);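 note: potency is the fitted concentration of half-maximal effect; plate controls were no compound for no effect and no enzyme for full effect; nearly all actives have a fitted effect of over 20% in size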
#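 20 mM phosphate pH 7.0 + 0.01% (detergent screen) or 0.0001% Triton X-100; 5.3 nM AmpC reagent; cpd preinc 15 min RT; nitrocefin (800 uM stock) to start; A480 q20 s × 4 min; Activity was normalised to no-enzyme and no-compound control wells.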
# Shiga toxin inh – blocks Shiga toxin action in Vero cells | Vero cells, Shiga toxin protein synthesis inhibition reporter | inhibition, % at 38.7 µM | actives 9.2% (n = 290,000); in the data active = inhibition mostly above about 28%, no sharp cut-off; inactive = mostly below about 43%; note: 0% is about no effect
# NS1 inh – inhibitors of influenza NS1 protein function. actives 0.4% (n = 270,000). Potency, µM (titrated, usually from 46.1 µM), without a hit: at the highest dose activity, positive = more growth; calls by dose curve; note: potency is the fitted concentration of half-maximal effect; actives are rising curves; nearly all actives have a fitted effect of over 50% in size
#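 Growth recovery, yeast-based: influenza A NS1 expressed in S. cerevisiae causes slow growth, and suppressors are detected by OD600. The parent strain without NS1 is used as positive control.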
# * marks the source's active call; other numbers are inactive results; ? = inconclusive; . = no result given; + = active, no number. Only a selection was taken, and hits are over-represented in it overall. Unless noted, calls come from the whole dose curve; as a rule, active = well fitted curve in the direction sought with a large enough effect; inconclusive = small, poorly fitted or top-dose-only effect, or another doubt; inactive = no such curve, though single readings can be large; an effect the other way counts as inactive or inconclusive.
SMILES,CHX counter,AmpC inh detg,AmpC no deterg,Shiga toxin inh,NS1 inh
CSCCC(NS(=O)(=O)c1ccc(Cl)cc1)C(=O)OCC(=O)c1ccc(F)cc1 (stereo not drawn),5,6%,-22%,-2,-87%
CCC(=O)N1CCN(c2ccc(NC(=O)c3ccc4ccccc4c3)cc2)CC1,8,?,-6%,21,-1%
Cc1ccccc1C(=O)NCC(=O)OC(C)C(=O)NCc1ccco1 (stereo not drawn),.,-19%,-17%,.,.
COc1ccc(N2CCN(c3ccc(Cl)nn3)CC2)cc1,16,8%,-8%,15,6%
COc1cc(N)c(Cl)cc1C(=O)OCC(=O)NCc1cccs1,.,.,-27%,.,.
O=Nc1c2cc(-c3ccccc3)[nH]nc-2c2ccccc12,37*,-9%,6%,101*,.
Nc1ccccc1SCc1cn2cccnc2n1,24*,?,-8%,80*,-14%
FC(F)(F)c1nc(SCc2ccc(Cl)cc2)n[nH]1,.,.,.,.,-6%
COCC(=O)N1CCC(n2nccc2NC(=O)CCOc2ccccc2)CC1,24*,-1%,-2%,36*,-6%
O=C1CSC(=S)N1c1cccc(O)c1,10,-9%,-41%,3,-78%
Cc1nnc(N2C(=O)C(=O)/C(=C(/O)c3ccc4c(c3)CC(C)O4)C2c2ccccc2F)s1 (stereo not drawn),14*,-12%,-27%,18,24%
C/C(=N\NC(=O)c1ccc2c(c1)OCO2)c1ccco1,16,2%,-13%,15,.
Clc1ccc(OCc2nc(-c3ccccn3)no2)c(Br)c1,42*,?,-12%,66*,-12%
O=C(Cc1ccccc1)Nc1ccc(Br)c(Cl)c1,21*,-15%,-29%,25*,2%
[Cl][Pd][Cl].[S-]C1=C2N=CN[C-]2[NH+]=C[N-]1.[S-]c1ncnc2[nH]cnc12,.,.,.,.,-11%
Cc1cc(=O)[nH]c(SCC(=O)NCC2CCCO2)n1 (stereo not drawn),-4,-2%,-1%,-5,5%
CC(=NCCN1CCCCC1)c1c(O)[nH]c(=O)[nH]c1=O,20,2%,-10%,87*,-3%
Cc1ccccc1CSCc1ccc(C(=O)NCCCN2CCOCC2)o1,-4,-15%,137%,-7,.
COc1ccc2oc(=O)c(-c3cn4ccc(C)cc4n3)cc2c1,23*,1%,-21%,28,0%
O=C1CC(N2CCN(Cc3ccccc3)CC2)C(=O)N1c1ccc2c(c1)OCCO2 (stereo not drawn),21*,-1%,-15%,43*,-4%
COc1ccccc1NC(=O)CSc1nnc(-c2ccccn2)n1Cc1ccco1,-5,?,21%,13,-10%
COc1ccc(NC(=O)OC(CN2CCCCC2)C(F)(F)F)cc1 (stereo not drawn),21*,-12%,0%,21,17%
O=C(CSc1ncn[nH]1)c1ccccc1,17,-19%,-19%,52*,-3%
O=C(CS(=O)(=O)c1cccc2nsnc12)Nc1ccccc1Cl,.,3%,.,.,.
CCCOC(=O)c1ccc(NC(=O)CC(C)(C)C)cc1,34*,-1%,-8%,54*,-2%
SMILES,CHX counter,AmpC inh detg,AmpC no deterg,Shiga toxin inh,NS1 inh
COc1cc(NC(=O)c2oc3ccccc3c2C)ccc1NC(=O)c1ccco1,29*,-10%,82%,63*,-4%
Cc1ccc(N=Nc2c(N)n(-c3ccccc3)[nH]c2=O)cc1,38*,3%,-18%,122*,16%
O=C(Nc1cccc(Cl)c1)c1cnn2cccnc12,38*,0%,-4%,+,-12%
Cn1c(=O)c2c(-c3ccccc3Cl)n(-c3cc(Cl)ccc3O)cc2n(C)c1=O,.,-2%,.,.,.
CC(Oc1ccc(F)cc1)C(=O)Nc1ccc2ccccc2c1 (stereo not drawn),11,-7%,-25%,10,7%
CCc1ccc(NC(=O)C(=O)NCC(c2cccnc2)N2CCN(c3ccc(F)cc3)CC2)cc1 (stereo not drawn),.,-3%,.,.,.
O=C(CSCc1cccc(CSCC(=O)Nc2ccccc2)n1)Nc1ccccc1,-2,1%,-20%,-5,-53%
CCc1ccc(C2C(C#N)=C(N)SC(N)=C2C#N)cc1,10,-13%,8.9µM*,-9,14%
CC(=O)Nc1cccc(-c2nc3ccc(NC(C)=O)cc3s2)c1,40*,-8%,-8%,78*,-2%
Fc1cccc(NC(=S)Nc2ccc(Br)cc2)c1,19*,-2%,-49%,28,-39%
CC(=O)Nc1ccc2c(c1)C(=Nc1ccc(C(=O)O)cc1)c1ccccc1-2,.,.,.,.,-16%
Cc1ccc(NC(=O)C2Cc3ccccc3O/C2=N\O)cc1C (stereo not drawn),49*,-1%,-28%,74*,1%
CC(=O)c1ccc(N=c2scc(C)n2C(C)C)cc1,40*,6%,-15%,57,.
O=S(=O)(c1ccccc1)c1nc(-c2cccs2)oc1SCc1ccc(F)cc1,.,2%,.,.,.
COC(=O)c1ccc(CNC(=O)c2ccc(S(=O)(=O)N3CCCC(C)C3)cc2)cc1 (stereo not drawn),.,1%,-11%,.,.
COc1ccc(N(CCC#N)C(=O)/C(C#N)=C\c2cccs2)cc1,20*,3%,-12%,41,3%
CCCCn1nnc(NC(=O)c2ccc(-c3cccc([N+](=O)[O-])c3)o2)n1,16,-2%,-8%,20,-1%
CC(=O)c1c(C)[nH]c(-c2ccccc2)nc1=S,6,11%,-18%,5,7%
O=C(COc1ccc(Br)cc1CO)Nc1ccccc1F,29*,-11%,-16%,77*,-74%
COc1ccc(Cc2nc(-c3ccc(Br)o3)no2)cc1OC,18*,?,13%,52,-52%
O=C(CCNS(=O)(=O)c1ccc2ccccc2c1)NCCOc1ccccc1,.,?,-18%,.,.
Cc1cccc(NC(=S)NC(=O)/C=C/c2ccco2)c1,10,4%,-41%,32,15%
CC(=O)c1ccc(NC(=O)Nc2cccnc2)cc1,28*,-4%,-15%,23,5%
CCOC(=O)c1c(C)[nH]c(C(=O)N/N=C\c2ccccc2O)c1C,29*,-12%,-40%,35*,-8%
COc1cccc(Nc2nc(-c3cccnc3)cs2)c1,53*,-2%,-39%,57*,-42%
CC(C)(C)CC(=O)Nc1ccc(Nc2ccccc2)cc1,23*,-13%,-27%,47*,-8%
CCN(C(=O)c1coc(=O)c2ccccc12)c1ccccc1C,.,-3%,.,.,.
CC1CCC(NC(=O)c2ccc3nc[nH]c3c2)CC1 (stereo not drawn),41*,0%,-18%,47*,8%
O=C(Nc1ccon1)c1ccc(Br)s1,25*,2%,-9%,57*,1%
